Experiment: qHTS profiling of the MIPE4 collection as inhibitors of Plasmodium falciparum (3D7) proliferation (AID 743344);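 also: scaled between DMSO vehicle wells and 0.29 µM artemisinin as full inhibition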
Settings: P. falciparum 3D7 in erythrocytes, SYBR Green DNA fluorescence, 72 h; at 28.5 µM
How it was run: (§1)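 Erythrocytes infected with P. falciparum (0.3% parasitemia, 2.5% hematocrit) incubated with compounds 72 h at 37 C, 5% CO2. Lysis with saponin/Triton buffer containing SYBR Green I, overnight at room temperature in the dark; DNA fluorescence (485/535 nm) normalised to 0.29 uM artemisinin and DMSO.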

Row | Compound | parasite growth, % of DMSO control [%]
1 | CC(=Cc1csc(C)n1)[C@@H]1C[C@H]2O[C@@H]2CCC[C@H](C)[C@@H](O)[C@@H](C)C(=O)C(C)(C)[C@@H](O)CC(=O)O1 | 14.6
2 | CC(=O)O[C@@]12CO[C@H]1C[C@H](O)[C@@]1(C)C(=O)[C@H](O)C3=C(C)[C@@H](O)C[C@@](O)([C@@H](OC(=O)c4ccccc4)[C@@H]21)C3(C)C | 60.1
3 | CC(C)[C@]12O[C@@H]1[C@@H]1O[C@]13[C@]1(O[C@H]1C[C@@H]1C4=C(CC[C@@]13C)C(=O)OC4)[C@H]2O | 56.9
4 | C[C@H]1CCCC=CC2C[C@H](O)C[C@@H]2[C@H](O)C=CC(=O)O1 (some centres not stated) | 4.99
5 | COC1=C[C@@H]2[C@@H]3Cc4ccc(OC)c(O)c4[C@]2(CCN3C)CC1=O | 102
6 | COc1cccc2c1[C@]13CCN(CC4CC4)[C@H](C2)[C@]1(OC)CCC(=O)C3 | 98.3
7 | C[C@]12CC[C@H](O)CC1=CC[C@H]1[C@H]3CCC(=O)[C@@]3(C)CC[C@@H]12 | 72.2
8 | O=c1[nH]c2ccc(Cl)cc2c(N[C@@H]2CN3CCC2CC3)c1-c1nc2ccccc2[nH]1 | 5.05

Experiment: qHTS profiling of the MIPE4 collection as inhibitors of Plasmodium falciparum (DD2) proliferation (AID 743345)
Settings: P. falciparum Dd2 in erythrocytes, SYBR Green DNA, 72 h; at 28.5 µM unless noted
How it was run: as §1

Row | Compound | parasite growth remaining, % of DMSO control (lower = more inhibition) [%]
9 | CC(=O)OCC1=C(C(=O)O)N2C(=O)[C@@H](N)[C@@H]2SC1 | 97.8
10 | CN[C@@H]1Cc2cccc3[nH]c(=O)n(c23)C1 | 105
11 | COc1ccc2c(c1)[C@]13CCCCC1C(C2)N(C)CC3 (some centres not stated) | 85.3
12 | C[C@H]([C@H](O)CCC(C)(C)O)[C@H]1CC[C@@]2(O)C3=CC(=O)[C@@H]4C[C@@H](O)[C@@H](O)C[C@]4(C)[C@@H]3CC[C@]12C | 99.4
13 | COC(=O)[C@@H](N)CCCN=C(N)N[N+](=O)[O-] | 94.8
14 | C[C@@H]1CC[C@@]2(OC1)O[C@H]1C[C@H]3[C@@H]4CC=C5C[C@@H](O[C@@H]6O[C@H](CO)[C@@H](O[C@@H]7O[C@@H](C)[C@H](O)[C@@H](O)[C@@H]7O)[C@H](O)[C@@H]6O[C@@H]6O[C@@H](C)[C@H](O)[C@@H](O)[C@@H]6O)CC[C@]5(C)[C@@H]4CC[C@]3(C)[C@@H]1[C@H]2C | 52.8
15 | C[C@]12Cc3cn[nH]c3C[C@@H]1CC[C@@H]1[C@H]2CC[C@@]2(C)[C@H]1CC[C@]2(C)O | 90
16 | C[C@@H]1CC[C@H]2[C@@H](C)C(=O)O[C@@H]3O[C@@]4(C)CC[C@H]1[C@]32OO4 | 7.95
17 | COC[C@H]1OC(=O)c2coc3c2[C@@]1(C)C1=C(C3=O)[C@@H]2CC[C@H](O)[C@@]2(C)C[C@@H]1OC(C)=O | 83.2
18 | C[C@]12CC[C@@H]3[C@@H](CCC4=CC(=O)CC[C@@H]43)[C@@H]1CC[C@@H]2OC(=O)CCc1ccccc1 | 83
19 | COc1cc([C@@H]2c3cc4c(cc3[C@@H](O)C3COC(=O)C32)OCO4)cc(OC)c1O (some centres not stated) | 88.5
20 | O=c1cccc2n1CC1CNC[C@H]2C1 | 90.9
21 | C[C@@H]1O[C@@H](O[C@@H]2C=C3CC[C@@H]4[C@@H](CC[C@]5(C)[C@H](c6ccc(=O)oc6)CC[C@@]45O)[C@@]3(C)CC2)[C@H](O)[C@H](O)[C@H]1O | 94.6
22 | CC(C)(O)C=CC(=O)[C@](C)(O)[C@H]1[C@H](O)C[C@]2(C)[C@@H]3CC=C4[C@@H](C=C(O)C(=O)C4(C)C)[C@]3(C)C(=O)C[C@@]12C | 7.06
23 | Cc1ccccc1-n1c(Cn2ncc3c(N)ncnc32)nc2cccc(C)c2c1=O | 94.1
24 | Cc1[nH]nc2ccc(-c3cncc(OC[C@@H](N)Cc4c[nH]c5ccccc45)c3)cc12 | 47.9
25 | Clc1ccccc1C(c1ccccc1)(c1ccccc1)n1cccn1 | 34.8
26 | C#C[C@]1(O)C=C[C@@H]2[C@@H]3CCC4=CC(=O)CC[C@@H]4[C@H]3CC[C@@]21CC | 59.4
27 | CN(C)[C@@H]1C(=O)C(C(N)=O)=C(O)[C@@]2(O)C(=O)C3=C(O)c4c(O)cccc4[C@@](C)(O)[C@H]3[C@H](O)[C@@H]12 | 45.1
28 | C[C@]12CC[C@H]3[C@@H](CCC4=CC(=O)CC[C@@]43C)[C@H]1CC[C@H]2OC(=O)CCC1CCCC1 | 15.6
29 | CC(=Cc1csc(C)n1)[C@@H]1C[C@H]2O[C@]2(C)CCC[C@H](C)[C@@H](O)[C@@H](C)C(=O)C(C)(C)[C@@H](O)CC(=O)O1 | 15.7
30 | COCC1(CO)C(=O)C2CCN1CC2 (configuration not stated) | 85.2
31 | O=C(N[C@H]1CN2CCC1CC2)c1ccc(Cl)cc1 | 82.1
32 | C[C@@H]1[C@H](O)[C@@H](C)C=CC=CCCC=CC=CC=CC=C[C@H](O[C@H]2O[C@@H](C)[C@H](O)[C@@H](N)[C@@H]2O)CC2O[C@](O)(C[C@@H](O)[C@H](O)CC[C@@H](O)C[C@@H](O)C[C@@H](O)CC(=O)O[C@H]1C)C[C@H](O)[C@H]2C(=O)O | 103
